Active and inactive are the calls of the source. Unless noted, the rule behind the calls is not given here.
Legend:
[1] = tested on: XIP peptide (Xip251-270) binding; test: XIP fragment 251-270 binding compounds – biochemical, small-molecule microarray, fluorescence 635/667 nm, 0.1 µg/mL protein, primary screen (AID 1182); conditions: fluorescent protein binding, 635 nm, higher = more signal, called active from +8 up or from −8 down
[2] = tested on: XIP peptide (Xip251-270); test: compounds binding XIP fragment 251-270 – biochemical, small-molecule microarray, fluorescence 635/667 nm, 0.5 µg/mL protein, primary screen (AID 1183); conditions: fluorescence 635 nm, higher = more signal
[3] = blood-stage malaria parasite viability loss – strain 3D7, DAPI fluorescence, 100 nL, primary screen (AID 1184);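 note: parasites grown inside human red blood cells in medium with human serum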; conditions: P. falciparum 3D7 growth, 3 d, higher = more signal
[4] = biological target: Homeobox protein Hox-A13 (Mus musculus) (UniProt Q62424); test: disruptors of Hoxa13 oligonucleotide interaction – biochemical, fluorescence polarization, labeled oligonucleotide, primary screen (AID 1185); conditions: Hoxa13:DNA binding, 15 min, higher = more signal, called active from +8 up or from −8 down
[5] = blockers of DNA damage checkpoint Chk1 activation – imaging, HeLa, hydroxyurea, phospho-Chk1 antibody, percent positive cells, primary screen (AID 1186); conditions: hydroxyurea-induced phospho-Chk1 immunofluorescence imaging, higher = more signal
[6] = blockers of DNA damage checkpoint Chk1 activation – imaging, HeLa, hydroxyurea, phospho-Chk1 nuclear intensity, primary screen (AID 1187); conditions: hydroxyurea-induced phospho-Chk1 immunofluorescence imaging, higher = more signal

Sequence of Homeobox protein Hox-A13 (Mus musculus) (Q62424 whole entry, looked up): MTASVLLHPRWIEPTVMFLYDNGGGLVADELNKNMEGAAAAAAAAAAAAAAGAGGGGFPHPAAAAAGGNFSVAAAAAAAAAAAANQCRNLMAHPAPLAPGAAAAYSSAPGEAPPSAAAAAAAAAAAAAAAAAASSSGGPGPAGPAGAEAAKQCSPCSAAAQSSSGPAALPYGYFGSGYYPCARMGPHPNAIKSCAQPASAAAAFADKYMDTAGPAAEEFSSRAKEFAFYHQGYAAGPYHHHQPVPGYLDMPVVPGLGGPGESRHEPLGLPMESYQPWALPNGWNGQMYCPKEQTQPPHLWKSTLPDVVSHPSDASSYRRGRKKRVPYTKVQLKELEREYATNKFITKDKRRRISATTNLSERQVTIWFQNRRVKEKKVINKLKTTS

Compound: C=CC[C@@]1(C(=O)N2CCCCC2)N=C(c2ccc(OCCCO)cc2)O[C@@H]1c1ccccc1CN=[N+]=[N-]
- composite z-score [1]: 0.274 (inactive)
- composite z-score [2]: 0.888
- z-score [3]: -2.21
- z-score [4]: -0.0816 (inactive)
- z-score [5]: -0.514 (inactive)
- z-score [6]: -0.604 (inactive)

Compound: [N-]=[N+]=Nc1ccccc1C[C@]1(C(=O)NCC(O)CO)N=C(c2ccc(OCCCO)cc2)O[C@H]1c1ccccc1 (stereo not given in full)
- composite z-score [1]: 0.474 (inactive)
- composite z-score [2]: 0.511
- z-score [3]: -1.9
- z-score [4]: -5.96 (inactive)
- z-score [5]: 0.178 (inactive)
- z-score [6]: -0.365 (inactive)

Compound: OCC1C=C(/C=C/c2ccccc2)CN1Cc1ccccc1Br (stereo not given)
- composite z-score [1]: 1.74 (inactive)
- composite z-score [2]: 0.698
- z-score [3]: -0.982
- z-score [4]: -2.19 (inactive)
- z-score [5]: -0.449 (inactive)
- z-score [6]: -0.283 (inactive)

Compound: O=C(CS)NCCCCCNC(=O)[C@@H]1C[C@@H]2C(=O)NCC(=O)N2[C@@H]1c1ccc(O)cc1
- composite z-score [1]: 0.366 (inactive)
- composite z-score [2]: 0.352
- z-score [3]: -1.16
- z-score [4]: -1.43 (inactive)
- z-score [5]: 0.258 (inactive)
- z-score [6]: 0.425 (inactive)

Compound: C=C[C@H](C)[C@@H](OC(=O)Nc1ccc(SC)cc1)c1ccc(O)c2ccccc12
- composite z-score [1]: 0.68 (inactive)
- composite z-score [2]: 0.248
- z-score [3]: -0.127
- z-score [4]: -4.35 (inactive)
- z-score [5]: 1.16 (inactive)
- z-score [6]: 0.893 (inactive)

Compound: O=C1OCCC=C[C@H]2OC34C=CCN(CCN5CCOCC5)C(=O)[C@H]3N(CCCCCO)C(=O)[C@@H]4C12 (stereo not given in full)
- composite z-score [1]: 0.272 (inactive)
- composite z-score [2]: 0.348
- z-score [3]: 0.124
- z-score [4]: -5.57 (inactive)
- z-score [5]: 0.139 (inactive)
- z-score [6]: 0.357 (inactive)

Compound: COC(=O)C(CC#Cc1ccc2c(c1)[C@]1(C(=O)N2)[C@H](c2ccccc2OCCO)N2[C@H](c3ccccc3)[C@H](c3ccccc3)OC(=O)[C@H]2[C@@H]1C(N)=O)C(=O)OC
- composite z-score [1]: 0.945 (inactive)
- composite z-score [2]: 0.787
- z-score [3]: -2.24
- z-score [4]: -2.21 (inactive)
- z-score [5]: 0.202 (inactive)
- z-score [6]: 0.555 (inactive)

Compound: C=CC[C@]1(C(=O)N2CCOCC2)N=C(c2ccc(OCCCO)cc2)O[C@H]1c1ccccc1N=[N+]=[N-]
- composite z-score [1]: 0.821 (inactive)
- composite z-score [2]: 0.75
- z-score [3]: -1.92
- z-score [4]: -4.01 (inactive)
- z-score [5]: -0.528 (inactive)
- z-score [6]: -0.67 (inactive)

Compound: COc1cc2c(cc1O)C=[N+](Cc1cc3c(cc1Br)OCO3)CC2
- composite z-score [1]: -0.105 (inactive)
- composite z-score [2]: 1.1
- z-score [3]: -1.88
- z-score [4]: -3.19 (inactive)
- z-score [5]: -0.126 (inactive)
- z-score [6]: -0.203 (inactive)

Compound: CC(=O)Nc1cc(Br)ccc1C(=O)NCc1ccccc1
- composite z-score [1]: 0.137 (inactive)
- composite z-score [2]: 0.201
- z-score [3]: 1.3
- z-score [4]: -0.77 (inactive)
- z-score [5]: 0.0852 (inactive)
- z-score [6]: 0.516 (inactive)

Compound: C[N+](C)(C)CCCC[C@@H]1NC(=O)[C@@H]2C[C@H](C(=O)NCCCCCN)[C@H](c3ccc(O)cc3)N2C1=O
- composite z-score [1]: 0.941 (inactive)
- composite z-score [2]: 0.831
- z-score [3]: 0.117
- z-score [4]: -0.32 (inactive)
- z-score [5]: -0.661 (inactive)
- z-score [6]: -0.154 (inactive)

Compound: O=C1C2C=CC(C(O)c3ccc(-c4ccccc4)s3)N(Nc3ccccc3)C2C(=O)N1c1ccccc1 (stereo not given)
- composite z-score [1]: 0.57 (inactive)
- composite z-score [2]: 0.769
- z-score [3]: -0.657
- z-score [4]: -1.07 (inactive)
- z-score [5]: 0.484 (inactive)
- z-score [6]: 0.251 (inactive)

Compound: CC(C)NC(=O)[C@@H]1c2ccccc2C(=O)N(C(C)C)[C@H]1c1ccc(CO)cc1
- composite z-score [1]: 0.736 (inactive)
- composite z-score [2]: 0.226
- z-score [3]: -0.25
- z-score [4]: -2.52 (inactive)
- z-score [5]: -0.0669 (inactive)
- z-score [6]: 0.385 (inactive)

Compound: CC(C)C(=C=CC[C@H](O)c1ccc(CO)o1)CCO
- composite z-score [1]: 0.352 (inactive)
- composite z-score [2]: 0.792
- z-score [3]: 1.27
- z-score [4]: -4.02 (inactive)
- z-score [5]: -0.301 (inactive)
- z-score [6]: -0.0779 (inactive)

Compound: Cc1ccc(/C=C/C=O)cc1
- composite z-score [1]: 0.551 (inactive)
- composite z-score [2]: 0.284
- z-score [3]: 1.39
- z-score [4]: -1.15 (inactive)
- z-score [5]: 0.503 (inactive)
- z-score [6]: 0.713 (inactive)

Compound: Cc1ccc(S[C@]2(C(=O)O)CC(=O)N(C(C)C)[C@@H]2c2ccc(CO)cc2)cc1
- composite z-score [1]: 0.402 (inactive)
- composite z-score [2]: 0.216
- z-score [3]: 0.252
- z-score [4]: -0.292 (inactive)
- z-score [5]: -0.696 (inactive)
- z-score [6]: -0.558 (inactive)

Compound: C#CCNCc1ccccc1
- composite z-score [1]: -0.609 (inactive)
- composite z-score [2]: 0.118
- z-score [3]: -0.158
- z-score [4]: -0.0595 (inactive)
- z-score [5]: 0.213 (inactive)
- z-score [6]: -0.392 (inactive)

Compound: CC(C)OC(=O)C=C1C[C@@H](c2cccc(Cl)c2)O[C@@H](c2cccc(Cl)c2)O1
- composite z-score [1]: 0.262 (inactive)
- composite z-score [2]: -0.226
- z-score [3]: -0.642
- z-score [4]: -2.09 (inactive)
- z-score [5]: 0.193 (inactive)
- z-score [6]: -0.0046 (inactive)

Compound: O=C(O)[C@@]1(CCS(=O)(=O)c2ccccc2)N=C(c2ccc(OCCCO)cc2)O[C@H]1c1ccccc1
- composite z-score [1]: 1.15 (inactive)
- composite z-score [2]: 0.392
- z-score [3]: -0.471
- z-score [4]: -5.76 (inactive)
- z-score [5]: 0.0733 (inactive)
- z-score [6]: 0.0816 (inactive)

Compound: CCOC(=O)C[C@H]1[C@H](OC(=O)c2ccc(-c3ccccc3)cc2)[C@@H](NC(=O)c2ccccc2)c2cc(OCCCO)ccc2N1C(=O)c1ccc2ccccc2n1
- composite z-score [1]: 0.304 (inactive)
- composite z-score [2]: 0.0388
- z-score [3]: 1.24
- z-score [4]: -1.19 (inactive)
- z-score [5]: -0.0348 (inactive)
- z-score [6]: -0.234 (inactive)

Compound: CC#CC(=O)Oc1ccc(Br)cc1C=CC(=O)OCC
- composite z-score [1]: 1.17 (inactive)
- composite z-score [2]: -0.101
- z-score [3]: -1.65
- z-score [4]: -3.79 (inactive)
- z-score [5]: 0.309 (inactive)
- z-score [6]: -1.03 (inactive)

Compound: O=C1OCCC/C=C\[C@H]2OC34C=CCN(c5ccc6ccccc6c5)C(=O)[C@H]3N(CCCCCO)C(=O)[C@@H]4C12 (stereo not given in full)
- composite z-score [1]: 0.0867 (inactive)
- composite z-score [2]: 0.0861
- z-score [3]: 1.73
- z-score [4]: -4.94 (inactive)
- z-score [5]: 0.715 (inactive)
- z-score [6]: -0.0708 (inactive)

Compound: O=C1C[C@@](C(=O)NCc2ccccc2)(c2ccc([N+](=O)[O-])cc2)[C@@H](c2ccc(CO)cc2)N1CC12CC3CC(CC(C3)C1)C2
- composite z-score [1]: 1.9 (inactive)
- composite z-score [2]: 0.733
- z-score [3]: -0.83
- z-score [4]: -2.75 (inactive)
- z-score [5]: -0.714 (inactive)
- z-score [6]: -0.762 (inactive)

Compound: [N-]=[N+]=NCc1ccccc1C[C@@]1(C(=O)NCC(O)CO)N=C(c2ccc(OCCCO)cc2)O[C@@H]1c1ccccc1 (stereo not given in full)
- composite z-score [1]: 0.691 (inactive)
- composite z-score [2]: 0.684
- z-score [3]: -2.03
- z-score [4]: -4.12 (inactive)
- z-score [5]: -0.0558 (inactive)
- z-score [6]: 0.274 (inactive)

Compound: O=C1O[C@H](c2ccccc2)[C@H](c2ccccc2)N2[C@H]1[C@@H](C(=O)N1CCN(c3ncccn3)CC1)[C@]1(C(=O)Nc3ccc(C#CC4=CCCCC4)cc31)[C@H]2c1ccccc1OCCO
- composite z-score [1]: 0.263 (inactive)
- composite z-score [2]: 0.938
- z-score [3]: -2.09
- z-score [4]: 1.87 (inactive)
- z-score [5]: 0.28 (inactive)
- z-score [6]: 0.188 (inactive)
